# Measurements reported in ChEMBL document CHEMBL1961873, “Compounds: GSK PKIS; Assays: Nanosyn kinase panel” (2012).
# Key:
# [1] = molecular target: T1, 3-phosphoinositide-dependent protein kinase 1 (Homo sapiens) (UniProt O15530); settings: at 0.1 µM;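 further: values are mean inhibition of PDK1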
# T1 sequence (whole entry): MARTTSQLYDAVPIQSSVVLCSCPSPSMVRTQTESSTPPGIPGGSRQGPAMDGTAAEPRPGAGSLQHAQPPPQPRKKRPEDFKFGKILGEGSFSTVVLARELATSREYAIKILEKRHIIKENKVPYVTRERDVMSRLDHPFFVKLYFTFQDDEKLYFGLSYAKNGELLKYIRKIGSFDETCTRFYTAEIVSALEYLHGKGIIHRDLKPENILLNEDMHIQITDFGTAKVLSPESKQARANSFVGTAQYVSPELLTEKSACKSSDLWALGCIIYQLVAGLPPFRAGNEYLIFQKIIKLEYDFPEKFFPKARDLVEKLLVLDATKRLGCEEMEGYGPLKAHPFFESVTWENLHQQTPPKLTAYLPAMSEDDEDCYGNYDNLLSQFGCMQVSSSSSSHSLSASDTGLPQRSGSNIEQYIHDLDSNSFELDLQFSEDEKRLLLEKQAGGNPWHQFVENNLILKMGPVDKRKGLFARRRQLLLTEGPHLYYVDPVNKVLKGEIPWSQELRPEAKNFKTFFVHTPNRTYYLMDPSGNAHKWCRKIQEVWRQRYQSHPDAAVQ
# [2] = molecular target: cAMP-dependent protein kinase catalytic subunit alpha (Homo sapiens) (UniProt P17612); settings: at 0.1 µM
# [3] = molecular target: cAMP-dependent protein kinase catalytic subunit alpha (Homo sapiens) (UniProt P17612); settings: at 1 µM
# [4] = molecular target: Protein kinase C alpha type (Homo sapiens) (UniProt P17252); settings: at 0.1 µM
# [5] = molecular target: Protein kinase C alpha type (Homo sapiens) (UniProt P17252); settings: at 1 µM
# [6] = molecular target: Protein kinase C beta type (Homo sapiens) (UniProt P05771); settings: at 0.1 µM
# Chain of Protein kinase C beta type (Homo sapiens) (P05771 2-671 limits assumed): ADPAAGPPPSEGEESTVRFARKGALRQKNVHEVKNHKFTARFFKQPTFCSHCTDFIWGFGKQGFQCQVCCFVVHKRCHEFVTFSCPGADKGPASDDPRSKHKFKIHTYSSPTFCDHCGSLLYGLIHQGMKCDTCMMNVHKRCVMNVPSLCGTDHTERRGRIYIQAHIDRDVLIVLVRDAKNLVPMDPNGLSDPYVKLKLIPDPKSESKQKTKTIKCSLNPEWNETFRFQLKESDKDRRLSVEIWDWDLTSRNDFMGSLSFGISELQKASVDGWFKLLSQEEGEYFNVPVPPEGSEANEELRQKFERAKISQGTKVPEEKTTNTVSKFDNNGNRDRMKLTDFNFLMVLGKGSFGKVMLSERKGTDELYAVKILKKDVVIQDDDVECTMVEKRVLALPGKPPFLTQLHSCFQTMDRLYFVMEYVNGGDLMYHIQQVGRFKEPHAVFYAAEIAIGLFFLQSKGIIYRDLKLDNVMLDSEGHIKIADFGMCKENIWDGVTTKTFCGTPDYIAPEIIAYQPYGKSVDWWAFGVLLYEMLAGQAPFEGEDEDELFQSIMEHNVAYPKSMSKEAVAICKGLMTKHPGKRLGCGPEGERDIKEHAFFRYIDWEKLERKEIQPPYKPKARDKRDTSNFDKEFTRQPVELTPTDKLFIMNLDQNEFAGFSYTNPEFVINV
# [7] = molecular target: Protein kinase C beta type (Homo sapiens) (UniProt P05771); settings: at 1 µM
# [8] = molecular target: Protein kinase C eta type (Homo sapiens) (UniProt P24723); settings: at 0.1 µM
# Chain of Protein kinase C eta type (Homo sapiens) (P24723 whole entry): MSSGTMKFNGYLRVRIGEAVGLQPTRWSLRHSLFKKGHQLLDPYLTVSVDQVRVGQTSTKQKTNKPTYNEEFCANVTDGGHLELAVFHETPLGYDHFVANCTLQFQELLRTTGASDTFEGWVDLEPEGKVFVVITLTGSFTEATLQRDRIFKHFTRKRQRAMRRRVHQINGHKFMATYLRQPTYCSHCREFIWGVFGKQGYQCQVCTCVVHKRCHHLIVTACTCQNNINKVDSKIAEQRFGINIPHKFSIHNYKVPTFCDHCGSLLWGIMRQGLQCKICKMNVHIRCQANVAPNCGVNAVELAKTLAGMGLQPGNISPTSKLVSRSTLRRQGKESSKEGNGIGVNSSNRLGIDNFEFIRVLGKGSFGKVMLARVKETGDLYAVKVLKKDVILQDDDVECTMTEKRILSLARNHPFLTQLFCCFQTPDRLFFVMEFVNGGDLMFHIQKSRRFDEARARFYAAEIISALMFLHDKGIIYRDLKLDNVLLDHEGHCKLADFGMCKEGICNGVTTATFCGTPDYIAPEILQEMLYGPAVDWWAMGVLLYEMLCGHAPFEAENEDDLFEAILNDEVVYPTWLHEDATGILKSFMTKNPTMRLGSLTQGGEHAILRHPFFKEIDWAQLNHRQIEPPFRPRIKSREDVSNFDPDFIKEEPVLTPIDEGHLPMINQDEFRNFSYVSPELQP
# [9] = molecular target: Protein kinase C eta type (Homo sapiens) (UniProt P24723); settings: at 1 µM
# [10] = molecular target: Protein kinase C gamma type (Homo sapiens) (UniProt P05129); settings: at 0.1 µM
# [11] = molecular target: Protein kinase C gamma type (Homo sapiens) (UniProt P05129); settings: at 1 µM
# [12] = molecular target: T2, Protein kinase C iota type (Homo sapiens) (UniProt P41743); settings: at 0.1 µM
# T2 sequence (whole entry): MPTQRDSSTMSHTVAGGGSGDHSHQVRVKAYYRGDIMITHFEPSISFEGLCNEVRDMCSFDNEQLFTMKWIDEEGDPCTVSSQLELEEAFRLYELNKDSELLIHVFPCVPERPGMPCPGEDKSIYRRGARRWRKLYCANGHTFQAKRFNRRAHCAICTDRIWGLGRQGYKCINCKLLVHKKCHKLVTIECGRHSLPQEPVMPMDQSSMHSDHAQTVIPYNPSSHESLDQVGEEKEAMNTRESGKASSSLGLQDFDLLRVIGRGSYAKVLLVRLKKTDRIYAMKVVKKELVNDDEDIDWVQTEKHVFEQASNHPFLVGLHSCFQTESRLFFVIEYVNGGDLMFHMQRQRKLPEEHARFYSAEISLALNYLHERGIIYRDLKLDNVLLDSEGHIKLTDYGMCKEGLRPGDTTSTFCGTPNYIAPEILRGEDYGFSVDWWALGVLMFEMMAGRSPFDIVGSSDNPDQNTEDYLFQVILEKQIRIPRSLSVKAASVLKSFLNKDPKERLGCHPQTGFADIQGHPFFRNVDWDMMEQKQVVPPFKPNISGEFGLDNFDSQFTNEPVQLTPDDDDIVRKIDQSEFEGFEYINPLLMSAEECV
# [13] = molecular target: T2, Protein kinase C iota type (Homo sapiens); settings: at 1 µM
# [14] = molecular target: Protein kinase C theta type (Homo sapiens) (UniProt Q04759); settings: at 0.1 µM
# Chain of Protein kinase C theta type (Homo sapiens) (Q04759 whole entry, looked up): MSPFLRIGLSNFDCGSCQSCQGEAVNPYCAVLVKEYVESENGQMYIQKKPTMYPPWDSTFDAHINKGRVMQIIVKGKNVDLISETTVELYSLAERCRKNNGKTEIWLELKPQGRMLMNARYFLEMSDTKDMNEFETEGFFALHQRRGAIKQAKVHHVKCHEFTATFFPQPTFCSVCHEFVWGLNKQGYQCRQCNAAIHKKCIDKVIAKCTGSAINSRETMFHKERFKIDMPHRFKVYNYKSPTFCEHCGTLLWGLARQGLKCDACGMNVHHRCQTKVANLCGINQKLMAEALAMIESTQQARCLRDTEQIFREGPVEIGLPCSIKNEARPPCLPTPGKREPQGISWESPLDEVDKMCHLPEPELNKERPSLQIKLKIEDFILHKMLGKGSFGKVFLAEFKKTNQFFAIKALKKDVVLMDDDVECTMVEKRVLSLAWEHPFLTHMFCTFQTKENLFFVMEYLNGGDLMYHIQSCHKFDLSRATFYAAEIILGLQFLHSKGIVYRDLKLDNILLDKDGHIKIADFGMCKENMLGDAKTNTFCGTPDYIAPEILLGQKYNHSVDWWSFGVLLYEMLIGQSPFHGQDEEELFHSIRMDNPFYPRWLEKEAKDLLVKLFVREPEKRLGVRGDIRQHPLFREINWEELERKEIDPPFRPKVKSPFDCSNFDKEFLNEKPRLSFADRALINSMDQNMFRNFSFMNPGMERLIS
# [15] = molecular target: Protein kinase C theta type (Homo sapiens) (UniProt Q04759); settings: at 1 µM
# [16] = molecular target: Protein kinase C beta type (Homo sapiens) (UniProt P05771); settings: at 0.1 µM; remark: listed apart in the source
# [17] = molecular target: Protein kinase C beta type (Homo sapiens) (UniProt P05771); settings: at 1 µM; remark: listed apart in the source
# [18] = molecular target: T3, Serine/threonine-protein kinase D1 (Homo sapiens) (UniProt Q15139); settings: at 0.1 µM
# T3 sequence (whole entry): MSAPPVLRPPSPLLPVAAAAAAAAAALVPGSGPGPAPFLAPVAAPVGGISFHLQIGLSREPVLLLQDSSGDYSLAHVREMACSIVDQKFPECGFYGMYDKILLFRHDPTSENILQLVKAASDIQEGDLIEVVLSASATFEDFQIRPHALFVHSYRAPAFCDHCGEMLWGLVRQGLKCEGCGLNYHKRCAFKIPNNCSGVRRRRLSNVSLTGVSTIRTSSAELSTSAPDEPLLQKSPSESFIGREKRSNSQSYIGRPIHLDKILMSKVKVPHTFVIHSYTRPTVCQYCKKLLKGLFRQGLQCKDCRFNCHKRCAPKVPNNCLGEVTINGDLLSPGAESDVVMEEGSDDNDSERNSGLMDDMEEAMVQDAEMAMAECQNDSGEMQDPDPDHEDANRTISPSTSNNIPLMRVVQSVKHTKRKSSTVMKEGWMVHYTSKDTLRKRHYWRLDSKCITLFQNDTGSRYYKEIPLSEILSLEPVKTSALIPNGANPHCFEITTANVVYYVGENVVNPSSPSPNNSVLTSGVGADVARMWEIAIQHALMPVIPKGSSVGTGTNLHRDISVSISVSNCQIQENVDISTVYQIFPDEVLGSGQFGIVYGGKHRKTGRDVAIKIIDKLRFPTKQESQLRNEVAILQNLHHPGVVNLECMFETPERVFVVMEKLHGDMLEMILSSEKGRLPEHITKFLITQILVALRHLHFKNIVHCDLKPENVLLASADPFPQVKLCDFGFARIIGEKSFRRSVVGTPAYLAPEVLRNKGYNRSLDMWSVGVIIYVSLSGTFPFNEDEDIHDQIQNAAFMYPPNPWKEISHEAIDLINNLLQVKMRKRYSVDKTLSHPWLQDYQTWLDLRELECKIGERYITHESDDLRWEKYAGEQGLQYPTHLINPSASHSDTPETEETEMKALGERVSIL
# [19] = molecular target: T3, Serine/threonine-protein kinase D1 (Homo sapiens); settings: at 1 µM
# [20] = molecular target: T4, Serine/threonine-protein kinase D2 (Homo sapiens) (UniProt Q9BZL6); settings: at 0.1 µM;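 further: reported percent inhibition values are means, part of the GSK PKIS kinase panel screen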
# T4 sequence (whole entry): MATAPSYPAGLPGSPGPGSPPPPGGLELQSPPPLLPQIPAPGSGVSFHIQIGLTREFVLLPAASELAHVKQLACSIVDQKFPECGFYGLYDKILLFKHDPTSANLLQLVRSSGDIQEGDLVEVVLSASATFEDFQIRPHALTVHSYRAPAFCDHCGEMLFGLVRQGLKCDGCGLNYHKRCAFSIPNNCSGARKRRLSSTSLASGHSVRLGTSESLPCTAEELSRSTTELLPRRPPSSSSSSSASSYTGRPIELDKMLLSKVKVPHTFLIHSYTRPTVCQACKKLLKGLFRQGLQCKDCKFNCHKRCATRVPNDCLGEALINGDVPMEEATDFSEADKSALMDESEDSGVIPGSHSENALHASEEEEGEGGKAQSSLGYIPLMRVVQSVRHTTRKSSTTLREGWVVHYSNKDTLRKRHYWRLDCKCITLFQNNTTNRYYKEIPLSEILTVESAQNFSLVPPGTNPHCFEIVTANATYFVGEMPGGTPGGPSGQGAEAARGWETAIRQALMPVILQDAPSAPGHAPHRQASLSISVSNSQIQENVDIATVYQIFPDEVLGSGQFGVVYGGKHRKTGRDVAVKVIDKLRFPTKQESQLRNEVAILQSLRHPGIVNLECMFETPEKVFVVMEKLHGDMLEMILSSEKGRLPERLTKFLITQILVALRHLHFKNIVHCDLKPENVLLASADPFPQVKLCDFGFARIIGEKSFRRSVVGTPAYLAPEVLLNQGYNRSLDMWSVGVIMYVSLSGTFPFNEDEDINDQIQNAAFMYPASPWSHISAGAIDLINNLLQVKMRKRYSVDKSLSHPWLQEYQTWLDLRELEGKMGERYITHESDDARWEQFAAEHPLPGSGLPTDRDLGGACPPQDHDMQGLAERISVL
SMILES,inhibition [1],inhibition [2],inhibition [3],inhibition [4],inhibition [5],inhibition [6],inhibition [7],inhibition [8],inhibition [9],inhibition [10],inhibition [11],inhibition [12],inhibition [13],inhibition [14],inhibition [15],inhibition [16],inhibition [17],inhibition [18],inhibition [19],inhibition [20]
CN(C)C(=O)O[C@H]1CN[C@H](C#Cc2cc3ncnc(Nc4ccc(OCc5cccc(F)c5)c(Cl)c4)c3s2)C1,1.92%,2.32%,4.73%,0.57%,-0.37%,-1.06%,0.39%,1.05%,1.68%,3.2%,0.1%,0.58%,1.07%,1.43%,0.06%,1.29%,1.12%,2.38%,2.68%,2.3%
COc1ccc2ncnc(Nc3ccc(OCc4ccccc4)cc3)c2c1,1.04%,2.11%,1.43%,-0.06%,1.22%,0.57%,2.16%,-0.44%,-0.65%,0.01%,5.03%,0.61%,-0.95%,1.21%,1.19%,0.9%,1.9%,3.89%,3.35%,0.24%
COC(=O)Nc1nc2cc(Oc3ccc(NC(=O)Nc4cccc(Br)c4)cc3)ccc2[nH]1,3.36%,1.25%,1.19%,1.04%,1.61%,-0.97%,2.4%,-0.37%,4.28%,-0.79%,0.29%,1.23%,0.06%,1.7%,1.69%,0.71%,2.06%,2.15%,4.31%,4.58%
CN(C)C(=O)O[C@@H]1CN[C@@H](C#Cc2cc3ncnc(Nc4ccc(OCc5cccc(F)c5)c(Cl)c4)c3s2)C1,0.77%,0.67%,1.2%,0.33%,1.13%,-1.27%,2.12%,4.86%,1.38%,-1.57%,-0.54%,-1.15%,0%,-0.8%,-1.63%,0.88%,0.87%,0.32%,3.71%,0.79%
N#Cc1c(NC(=O)c2ccccc2F)sc2c1CCCC2,-1.52%,-0.5%,0.91%,-0.76%,1.15%,0.38%,1.07%,-2.89%,1.15%,0.73%,0.15%,-1.48%,-0.75%,-0.76%,-0.86%,-0.47%,0.43%,-1.42%,0.24%,0.84%
CCn1c(-c2nonc2N)nc2ccc(F)cc21,-0.67%,2.75%,6.34%,1%,1.33%,2.61%,15.6%,6.39%,26.6%,4.75%,5.71%,2.23%,1.51%,4.58%,6.97%,1.15%,4.26%,4.58%,6.64%,5.68%
CN1CCN(C(=O)c2ccc(NC(=O)Nc3ccc(N(C)c4ccnc(Nc5ccc(CS(C)(=O)=O)cc5)n4)cc3)cc2)CC1,1.6%,1.2%,4.5%,-0.39%,0.75%,0.01%,2.15%,3.18%,2.34%,2.19%,2.89%,-0.67%,-0.1%,1.17%,1.43%,1.51%,2.4%,2.19%,6.28%,2.12%
O=C1Nc2ccc(-c3cccnc3)cc2C1=Cc1cc(Br)c(O)c(Br)c1,3.18%,1.62%,1.19%,1.72%,2.45%,0.24%,-1.03%,3.09%,0.7%,4.09%,6.29%,1.6%,3.35%,1.77%,2.57%,0.86%,1.44%,2.94%,4.25%,3.88%
c1ccc(Nc2ncc(-c3ccccc3)o2)cc1,4.59%,2.19%,3.41%,1.37%,2.47%,-0.26%,-0.49%,2.48%,5.31%,2.57%,4.48%,1.64%,0.9%,1.93%,2.27%,1.46%,2.63%,4.37%,7.71%,4.47%
COc1cc(Nc2nccc(-c3cnn4ncccc34)n2)cc(OC)c1,3.22%,2.46%,10.7%,12.4%,64%,0.12%,8.95%,3.16%,3.86%,0.71%,16.8%,-0.04%,0.62%,0.09%,6.77%,1.8%,16.9%,1.77%,16.4%,2.57%
C[C@@H](Oc1cc(-n2cnc3ccc(OC[C@@H](O)CO)cc32)sc1C(N)=O)c1ccccc1Cl,0.22%,-0.26%,-0.61%,-0.25%,3.02%,-0.38%,1.7%,0.53%,0.23%,-1.57%,-0.26%,-0.24%,1.09%,-0.9%,0.85%,-1.05%,2.03%,-1.17%,0.36%,0.81%
c1ccc(Cc2nc3ccc(Nc4ncnc5ccccc45)cc3[nH]2)cc1,0.78%,1.15%,2.76%,1.22%,4.52%,1.26%,1.59%,2.55%,2.75%,1.69%,2.9%,0.63%,0.68%,1.76%,2.47%,0.1%,0.12%,2.88%,6.43%,2.49%
COc1cc2ncnc(Nc3ccc4c(cnn4Cc4ccccc4)c3)c2cc1OC,0.98%,0.6%,-0.11%,0.53%,0.88%,0.81%,-2.42%,5.6%,3.69%,2.66%,2.04%,0.72%,0.48%,0.78%,0.99%,0.94%,0.88%,2.89%,5.2%,2.96%
[O-][S+]1CCN(Cc2ccc(-c3ccc4ncnc(Nc5ccc(OCc6ccccc6)c(Cl)c5)c4c3)o2)CC1,0.06%,2.94%,7.99%,0.05%,0.88%,0.56%,0.65%,1.86%,2.18%,-0.93%,3.28%,1.72%,1.88%,1.06%,1.03%,0.97%,2.88%,1.74%,2.75%,1.16%
